Experimental data as given in PubChem BioAssay AID489042 (NMMLSC, 2010).
The source made the active and inactive calls. Cut-off read from the data, not from the text of the source: active = inhibition score above about 11; inactive = the rest.

Experiment: S. cerevisiae short- and long-term growth effects – BY4741, OD595, 24 h, dose response (AID 489042)
Conditions: flow cytometer event count, 7 d (AID 449753), active compounds read high

Compound	inhibition score
Cn1c(O)c(C(=Nc2ccc(F)cc2)c2ccccc2Cl)c(=O)n(C)c1=O	0 (inactive)
OCC[n+]1c2ccccc2nc2ccc(N3CCOCC3)cc21	0 (inactive)
C[n+]1c2ccccc2nc2ccc(NCCO)cc21	0 (inactive)
C[C@]12CCC3C(CC[C@H]4C[C@@H](O)CC[C@]34C)[C@H]1CC[C@H]2O (stereo not given in full)	0 (inactive)
C[C@]12CCC3C(CC[C@H]4C[C@@H](O)CC[C@]34C)C1CC[C@@H]2OC(=O)[C@H](N)CCCCN (stereo not given in full)	0 (inactive)
Nc1cc2nc3ccccc3nc2cc1N	0 (inactive)
C#C[C@]1(O)[C@H](O)CC2C3CC[C@H]4C[C@@H](O)CC[C@]4(C)C3CC[C@@]21C (stereo not given in full)	0 (inactive)
O=c1[nH]c(O)c(C=Nc2ccc(F)c(Cl)c2)c(=O)[nH]1	0 (inactive)
Cn1c(=O)[nH]c2nncnc2c1=O	0 (inactive)
C[C@]12CCC3C(CC[C@H]4C[C@H](O)CC[C@]34C)C1C[C@@H](CCCCl)[C@@H]2O (stereo not given in full)	0 (inactive)
C=C1C(O)[C@@H]2O[C@]3(CC[C@H](/C=C/C(C)[C@@H]4CC(C)=CC5(O[C@H](C[C@@](C)(O)C(=O)O)CCC5O)O4)O3)CC[C@H]2O[C@@H]1C(O)CC(C)[C@H]1OC2(CCCCO2)CCC1C (stereo not given in full)	11 (active)
CC(=O)O[C@H]1CCC2C3CC[C@H]4[C@@H](O)[C@H](O)CC[C@]4(C)C3CC[C@@]21C (stereo not given in full)	0 (inactive)
Oc1cccc2nc3ccccc3nc12	0 (inactive)
C[C@]12CCC3C(CC[C@H]4C[C@H](O)CC[C@]34C)C1CCC2=O (stereo not given in full)	0 (inactive)
CNc1ccc2nc3ccccc3[n+](C)c2c1	0 (inactive)
